According to PubChem BioAssay (NCATS):
Values joined by “and” are separate entries in the source; they are usually repeats but may differ in a detail not shown here. Equal entries are not always repeated. Inconclusive results are not listed. Active and inactive are the calls of the source. Unless noted, calls follow the shape of the dose curve; as a rule, active = well fitted curve in the direction sought with a large enough effect; inconclusive = small, poorly fitted or top-dose-only effect, or another doubt; inactive = no such curve, though single readings can be large; an effect the other way counts as inactive or inconclusive.

Columns and labels:
[1] = Cell Viability - Jurkat (AID 426;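 active = dose-dependent loss of cell ATP signal giving a full or clear fitted curve, ranked by lower potency value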;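 also: potency is read from the fitted curve at half-maximal effect; cells exposed to compound for 40 hours at 37 °C before ATP read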); settings: qHTS
Method in brief: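 qHTS, 1536-well; Jurkat E6-1, 5000 cells/well, complete medium; cpd 40 hr, 37 °C; CellTiter-Glo 20 min RT; luminescence. AC50 by Hill fit.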

[2] = Cell Viability - Hek293 (AID 427;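 active = compounds whose dose-response curve shows a full or clear partial loss of cell viability, called from curve shape rather than a numeric limit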;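 also: potency is read from the fitted curve at half-maximal effect; cells exposed to compound for 40 hours at 37 °C before reading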); settings: qHTS
Method in brief: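 Luminescent ATP read-out (CellTiter-Glo, 20 min RT) after 40 hr compound exposure at 37 °C in complete medium. Signal normalized to DMSO (basal) and 100 uM tamoxifen (100% inhibition); concentration-response fitted with the standard Hill equation to give AC50.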

[3] = Cell Viability - HepG2 (AID 433; calls by dose curve;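 also: potency is read from the fitted curve at half-maximal effect; cells exposed to compound for 40 hours; potency for ATP loss meaning cytotoxicity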); settings: qHTS
Method in brief: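 HepG2 cells, 1500 per well, treated 40 hr at 37 °C in complete medium; viability from intracellular ATP by CellTiter-Glo luminescence. Normalized to DMSO and 100 uM tamoxifen; AC50 from Hill fit of qHTS concentration-response.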

[4] = Cell Viability - HUV-EC-C (AID 542); settings: HUV-EC-C endothelial cell viability, qHTS; series mostly up to 92.2 µM;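 also: cells exposed to compound for 40 hours; % is scaled to controls: 0 for no effect and ±100 for the full control effect; nearly all actives have a fitted effect of over 35% in size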
Method in brief: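 qHTS cytotoxicity: HUV-EC-C, 1000 cells/well, 5 hr settle, compound 40 hr 37 °C, CellTiter-Glo, luminescence. AC50 via Hill equation.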

[5] = Cell Viability - H-4-II-E (AID 543); settings: H-4-II-E rat hepatoma viability; series mostly up to 92.2 µM;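 also: cells exposed to compound for 40 hours; % is scaled to controls: 0 for no effect and ±100 for the full control effect; nearly all actives have a fitted effect of over 35% in size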
Method in brief: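 Luminescent ATP signal (CellTiter-Glo) served as the viability read-out, with cytotoxicity seen as a concentration-dependent ATP drop. Cells were treated for 40 hours in complete medium. AC50 values derive from Hill-equation modelling.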

[6] = Cell Viability - SH-SY5Y (AID 544); settings: SH-SY5Y neuroblastoma cell viability; series mostly up to 92.2 µM;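 also: cells exposed to compound for 40 hours; nearly all actives have a fitted effect of over 55% in size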
Method in brief: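 Luminescent ATP read-out (CellTiter-Glo) measures loss of viable SH-SY5Y neuroblastoma cells after 40 hr compound exposure at 37 °C. AC50 values derive from standard Hill modelling of qHTS concentration-response data.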

[7] = Cellular Toxicity (caspase-3) SHSY5Y (AID 657); settings: SH-SY5Y caspase-3 activation, DMSO zero, 10 µM staurosporine = 100%; series mostly up to 91.7 µM
Method in brief: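 SH-SY5Y human neuroblastoma cells, 1500/well, exposed to compound for 16 hours at 37 °C in complete medium. Caspase-3/7 activity read by Caspase-Glo luminescence after 1 hr at room temperature, normalized to DMSO and 10 uM staurosporine; AC50 from Hill fit.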

[8] = Cellular Toxicity (caspase-3) SK-N-SH (AID 661); settings: SK-N-SH caspase-3 activation, qHTS, DMSO as zero, staurosporine as full; series mostly up to 91.7 µM
Method in brief: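 Human neuroblastoma SK-N-SH, 1500 cells/well, 5 hr pre-incubation, then compound 16 hr, 37 °C. Caspase-Glo 3/7 reagent, 1 hr RT, luminescence. Norm. to DMSO/10 uM staurosporine; Hill-fit AC50.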

[9] = Cellular Toxicity (caspase-3) H-4-II-E (AID 663); settings: H-4-II-E rat hepatoma; Potency: caspase-3 activation; series mostly up to 92.2 µM;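 also: cells exposed to compound for 16 hr before readout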
Method in brief: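 Apoptosis induction is scored as increased luminescence from caspase 3/7 substrate cleavage in rat hepatoma H-4-II-E cells exposed to compound for 16 hr. Activity is scaled between DMSO and 100 uM tamoxifen.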

[10] = Cellular Toxicity (caspase-3) N2a (AID 665); settings: N2a cells, luminescence, normalized: DMSO 0%, 10 µM staurosporine 100%; series mostly up to 92.2 µM;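 also: compound exposure lasted 16 h at 37 °C before readout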
Method in brief: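 N2a cells, 1500/well, 5 h settle at 37 °C; cpd 16 h, 37 °C; Caspase-Glo 3/7, 1 h RT; luminescence. Norm: DMSO = 0, 10 uM staurosporine = 100%. AC50, Hill fit.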

[11] = Cellular Toxicity (caspase-3) NIH 3T3 (AID 666); settings: NIH 3T3 caspase-3 activation, apoptosis/toxicity, 0% DMSO, 100% is 100 µM tamoxifen; series mostly up to 92.2 µM;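 also: caspase signal read after 16 h compound exposure; 0% = DMSO basal and 100% = 100 µM tamoxifen stimulation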
Method in brief: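 Luminescence from aminoluciferin released by caspase-3/7 cleavage of a peptide substrate served as read-out. Mouse fibroblast NIH 3T3 cells were exposed to compounds over a concentration range for 16 hours, and AC50 values came from standard Hill modelling.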

[12] = MultiTox-Fluor Cytotoxicity Assay - LYMP1-001 - Dead Cells (AID 946); settings: LYMP1-001 lymphoblastoid cells, dead-cell protease fluorescence; series mostly up to 92.2 µM;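 also: 0% = DMSO and 100% = tetraoctylammonium bromide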
Method in brief: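 AC50 from Hill fit of concentration-response; data normalized to DMSO (basal) and 15 uM tetraoctylammonium bromide (100%). LYMP1-001 lymphoblastoid cells, 2500/well, 16 hr compound at 37 C; dead-cell protease fluorescence, Ex/Em 485/520.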

[13] = Cell Viability - LYMP1-002 - Assay at 16 hr (AID 948); settings: LYMP1-002 lymphoblastoid cell viability; series mostly up to 92.2 µM;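 also: 0% = DMSO alone and full effect = 92 µM tetraoctylammonium bromide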
Method in brief: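 LYMP1-002 human lymphoblastoid cells, 2500/well, were treated with compounds for 16 hr at 37 C in complete medium. Viability was read as intracellular ATP by CellTiter-Glo luminescence, and AC50 was derived from a Hill fit to concentration-response data.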

[14] = Cell Viability - LYMP2-010 (AID 981); settings: LYMP2-010 lymphoblastoid cell viability, qHTS; series mostly up to 92.2 µM; also: % is scaled to controls: 0 for no effect and ±100 for the full control effect; nearly all actives have a fitted effect of over 55% in size
Method in brief: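 Luminescent ATP signal (CellTiter-Glo) served as the viability read-out. Cells of the human lymphoblastoid line were treated with compound over a concentration range for 24 hours at 37 C, and AC50 values came from Hill-equation modeling.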

[15] = Cell Viability - LYMP2-012 (AID 982); settings: LYMP2-012 lymphoblastoid cell viability qHTS; series mostly up to 92.2 µM;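 also: cellular ATP by luciferase luminescence where a drop means cytotoxicity; cells exposed to compound for one day before reading; 0% = DMSO only and full loss = 92 µM tetraoctylammonium bromide; nearly all actives have a fitted effect of over 55% in size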
[16] = Cell Viability - LYMP2-018 (AID 985); settings: LYMP2-018 lymphoblastoid cells, viability (qHTS); series mostly up to 92.2 µM;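 also: compound exposure lasted 24 hr at 37 °C; plate controls were DMSO only for no effect and tetraoctylammonium bromide at 92 µM for full effect; nearly all actives have a fitted effect of over 50% in size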
Method in brief: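 Luminescent ATP signal (CellTiter-Glo, read after 30 min at room temperature) reports viable cells after 24 hr compound treatment at 37 C. Concentration-response data were fitted to the standard Hill equation for AC50.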

[17] = Cell Viability - LYMP2-024 (AID 988); settings: LYMP2-024 lymphoblastoid cell viability; series mostly up to 92.2 µM;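 also: plate controls were DMSO only for no effect and 92 µM tetraoctylammonium bromide for full effect; nearly all actives have a fitted effect of over 60% in size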
Method in brief: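 Steps: seed 2500 cells/well, 5 hr 37 C; add compound, 24 hr 37 C; add CellTiter-Glo, 30 min room temperature; read luminescence. AC50 derived by Hill modelling of concentration-dependent ATP loss.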

[18] = molecular target: Retinoic acid receptor RXR-alpha (Homo sapiens) (UniProt P19793); test: qHTS assay for small molecule antagonists of retinoid X receptor alpha signaling (AID 588546; active = well fitted inhibition curve with a large enough effect in the signal ratio, with a control signal flat, not every such curve was filed as active; the % refers to the signal ratio;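 also: cells stimulated with 9-cis-retinoic acid as agonist; % is scaled to controls: 0 for no effect and ±100 for the full control effect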); settings: HEK293T RXRa-UAS-bla, beta-lactamase ratio, antagonist mode
Sequence of Retinoic acid receptor RXR-alpha (Homo sapiens) (P19793 whole entry, looked up): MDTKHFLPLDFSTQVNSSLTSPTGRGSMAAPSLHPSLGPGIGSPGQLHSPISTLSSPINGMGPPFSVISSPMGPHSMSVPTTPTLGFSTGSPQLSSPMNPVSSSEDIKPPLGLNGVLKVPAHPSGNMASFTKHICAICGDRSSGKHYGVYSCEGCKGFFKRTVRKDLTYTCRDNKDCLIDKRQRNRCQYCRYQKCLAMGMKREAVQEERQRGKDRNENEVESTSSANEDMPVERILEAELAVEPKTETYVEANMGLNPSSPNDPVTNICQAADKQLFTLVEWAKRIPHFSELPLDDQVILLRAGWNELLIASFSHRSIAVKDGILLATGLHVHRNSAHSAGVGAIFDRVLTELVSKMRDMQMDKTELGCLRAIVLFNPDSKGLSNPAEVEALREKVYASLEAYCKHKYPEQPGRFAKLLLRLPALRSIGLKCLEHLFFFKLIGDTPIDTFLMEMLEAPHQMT
Method in brief: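 Beta-lactamase reporter inhibition, read as CCF4 fluorescence ratio (ex 405, em 460/530 nm) after 2 h at RT. HEK293T UAS-bla cells, 2500/well, were stimulated with 9-cis-RA at 500 or 100 nM final alongside test compound for 18 h at 37 C.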

[19] = qHTS assay for small molecule agonists of the antioxidant response element (ARE) signaling pathway measured by Nrf2-dependant transcriptional activity - cell viability counter screen (AID 720653; active = well fitted curve in the direction sought with a large enough effect in the repeat runs; an effect the other way counts as inactive or inconclusive; also: % is scaled to controls: 0 for no effect and ±100 for the full control effect); settings: ARE-bla HepG2 viability, CellTiter-Glo ATP luminescence, 16 h; max response: hits give low values
Method in brief: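 Cytotoxicity counter screen: intracellular ATP quantified by CellTiter-Glo luminescence in the same ARE-bla HepG2 plates, after 16 h compound exposure and a 2 h beta-lactamase substrate step.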

[20] = qHTS assay for cell viability of the p53RE-bla HCT-116 cell line (AID 743292); settings: p53RE-bla HCT-116 viability, ATP luminescence, 16 h; series mostly up to 95 µM; also: % is scaled to controls: 0 for no effect and ±100 for the full control effect; nearly all actives have a fitted effect of over 55% in size
Method in brief: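 HCT-116 p53RE-bla cells seeded 4,000/well; 5 h at 37 C; compound (DMSO) added; 16 h at 37 C; CellTiter-Glo added, 30 min RT; luminescence read.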

ClCCCl
inactive: Potency [1] > 92 µM | Potency [2] > 92 µM | Potency [3] > 92 µM | outcome [4] | Potency [5] | Potency [6] | outcome [7] | outcome [8] | Potency [9] | outcome [10] | outcome [11] | Potency [12] | Potency [13] | Potency [14] | Potency [15] | Potency [16] | Potency [17] | max response [18] -2.31% and -1.04% and -10.6% | max response [19] 20.3% and 6% and -12.9% | Potency [20]

C/C=C\c1ccc(OC)cc1
inactive: Potency [1] > 92 µM | Potency [2] > 92 µM | Potency [3] > 92 µM | outcome [4] | Potency [5] | Potency [6] | outcome [7] | outcome [8] | Potency [9] | outcome [10] | outcome [11] | Potency [12] | Potency [13] | Potency [14] | Potency [15] | Potency [16] | Potency [17] | max response [18] 3.92% | max response [19] -0.534% | Potency [20]

c1ccccc1
inactive: Potency [1] > 92 µM | Potency [2] > 92 µM | Potency [3] > 92 µM | outcome [4] | Potency [5] | Potency [6] | outcome [7] | outcome [8] | Potency [9] | outcome [10] | outcome [11] | Potency [12] | Potency [13] | Potency [14] | Potency [15] | Potency [16] | Potency [17] | max response [19] -0.292% [middle of 4 runs] | Potency [20]

C1OCOCO1
inactive: Potency [1] > 92 µM | Potency [2] > 92 µM | Potency [3] > 92 µM | outcome [4] | Potency [5] | Potency [6] | outcome [7] | outcome [8] | Potency [9] | outcome [10] | outcome [11] | Potency [12] | Potency [13] | Potency [14] | Potency [15] | Potency [16] | Potency [17] | max response [18] 38.1% | max response [19] -3.94% | Potency [20]

CC(C)=CCCC(C)CCO (centres undefined)
inactive: Potency [1] > 92 µM | Potency [2] > 92 µM | Potency [3] > 92 µM | outcome [4] | Potency [5] | Potency [6] | outcome [7] | outcome [8] | Potency [9] | outcome [10] | outcome [11] | Potency [12] | Potency [13] | Potency [14] | Potency [15] | Potency [16] | Potency [17] | max response [18] -7.24% and 2.51% | max response [19] -2.24% and -1.77% | Potency [20]

CN(C)CCCCCCN(C)C
inactive: Potency [1] > 92 µM | Potency [2] > 92 µM | Potency [3] > 92 µM | outcome [4] | Potency [5] | Potency [6] | outcome [7] | outcome [8] | Potency [9] | outcome [10] | outcome [11] | Potency [12] | Potency [13] | Potency [14] | Potency [15] | Potency [16] | Potency [17] | max response [18] 23.1% | max response [19] 1.08% | Potency [20]

CC1=CC(C)(C)Nc2ccccc21
inactive: Potency [1] > 92 µM | Potency [2] > 92 µM | Potency [3] > 92 µM | outcome [4] | Potency [5] | Potency [6] | outcome [7] | outcome [8] | Potency [9] | outcome [10] | outcome [11] | Potency [12] | Potency [13] | Potency [14] | Potency [15] | Potency [16] | Potency [17] | max response [18] 7.64% and -0.906% | max response [19] 0.655% and 4.88% | Potency [20]

O=C(O)c1ccc(O)cc1O
inactive: Potency [1] > 92 µM | Potency [2] > 92 µM | Potency [3] > 92 µM | outcome [4] | Potency [5] | Potency [6] | outcome [7] | outcome [8] | Potency [9] | outcome [10] | outcome [11] | Potency [12] | Potency [13] | Potency [14] | Potency [15] | Potency [16] | Potency [17] | max response [18] 1.87% | max response [19] 4.94% and 4% | Potency [20]

COC(=O)c1ccc(C)cc1
inactive: Potency [1] > 92 µM | Potency [2] > 92 µM | Potency [3] > 92 µM | outcome [4] | Potency [5] | Potency [6] | outcome [7] | outcome [8] | Potency [9] | outcome [10] | outcome [11] | Potency [12] | Potency [13] | Potency [14] | Potency [15] | Potency [16] | Potency [17] | max response [18] 25.4% and -1.75% | max response [19] 2.73% and -0.323% | Potency [20]

CC(=O)OC/C=C(\C)CCC=C(C)C
inactive: Potency [1] > 92 µM | Potency [2] > 92 µM | Potency [3] > 92 µM | outcome [4] | Potency [5] | Potency [6] | outcome [7] | outcome [8] | Potency [9] | outcome [10] | outcome [11] | Potency [12] | Potency [13] | Potency [14] | Potency [15] | Potency [16] | Potency [17] | max response [18] 5.08% and 4.69% | max response [19] -2.65% and 12.5% | Potency [20]
